42 sequences from article PMC7819943, “Rice protein-binding microarrays: a tool to detect cis-acting elements near promoter regions in rice” can be followed below.

Whole data set: some 68,000 sequences, median “fluorescence intensity (a.u.)” near 9,100, cut for the highest 2% near 16,000. The sample holds the highest values, similar sequences and a random draw of the others, so the mix is not that of the screen.

The target of this assay is OsWRKY34 (Oryza sativa, UniProt Q0JBA9 1-250). In words: protein-binding microarray (RPBM); PBS, 2% BSA, 51.3 ng/ul salmon testes DNA, 50 uM zinc acetate, 200 nM TF, 25 C, 1 h; high values mean tight binding. To be noted: protein: recombinant; tags: N-terminal polyhistidine and DsRed monomer fusion (pET32a); label: CyDye5-dUTP incorporated in the synthesized complementary strand; 3' TTTTT single-stranded linker to array surface; dsDNA, one strand shown. The gist of the method: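 The binding signal for each feature is its fluorescence intensity in arbitrary units. An Axon 4000B scanner was used to read a custom Agilent array that had been made double-stranded with Cy5-dUTP primer extension, blocked with 2% BSA, incubated at 25 °C for 1 h with 200 nM protein in PBS, 2% BSA, salmon testes DNA and 50 µM zinc acetate, and washed. The protein was an N-terminal polyhistidine–DsRed transcription factor fusion from E. coli BL21-CodonPlus, purified on Ni–NTA.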
Chain of OsWRKY34 (Q0JBA9 entry or part of it): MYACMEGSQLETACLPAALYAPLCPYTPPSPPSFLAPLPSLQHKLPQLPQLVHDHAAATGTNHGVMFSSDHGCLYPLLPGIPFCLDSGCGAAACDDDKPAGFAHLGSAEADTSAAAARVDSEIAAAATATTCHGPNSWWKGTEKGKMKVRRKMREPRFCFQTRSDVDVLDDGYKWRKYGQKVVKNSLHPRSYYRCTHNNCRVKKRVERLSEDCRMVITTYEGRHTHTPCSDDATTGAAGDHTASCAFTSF
For the sequence “CGGGTTTGATTTGATTTGATTTTGATTTTGATTTGCTTCTCGGAGTCACCTAGTGCAG”, the binding signal is 8190 fluorescence intensity (a.u.). In the case of “ACTCATGGATGCAGGTCCACCTACATACGTACTACCACAACGGAGTCACCTAGTGCAG”, the binding signal is 8570 fluorescence intensity (a.u.). In the case of “GTTAACTTGCTTATATGGTACTAGAAGAAAAACTTAATGGCGGAGTCACCTAGTGCAG” it was 64900 fluorescence intensity (a.u.); in that of “GCACCCACAGTTCCATGAGACACATAGAAGTTTTACACAACGGAGTCACCTAGTGCAG”, 10600 fluorescence intensity (a.u.). As for “ATATTTGGTTTTTTTTCGTACTTTTTTTCGCCCGGTTTTTCGGAGTCACCTAGTGCAG”, the binding signal was 20800 fluorescence intensity (a.u.). Regarding “ATCTGGTAACTCAAGTGCTCTCTTCCTGACTGCTGCAGCACGGAGTCACCTAGTGCAG”, the binding signal was 9470 fluorescence intensity (a.u.).

“GCCTTTTTAACTTGTGCGACCGGTGTTCCGGGATTTTGGGCGGAGTCACCTAGTGCAG”: the binding signal is 10900 fluorescence intensity (a.u.). Turning to “ACATGGGAATTTTGGTGGGATGGGGATGGGGAATTGACCTCGGAGTCACCTAGTGCAG”, the binding signal was 14100 fluorescence intensity (a.u.).

As to “TTATTGTTTTTATTGTCTTTTTTTCTTTATATTTCCAAAACGGAGTCACCTAGTGCAG”, the binding signal was 11400 fluorescence intensity (a.u.). As for “CGTCATATTTGCACCGTTTGGGTAGGGTGGGGATGGGGTGCGGAGTCACCTAGTGCAG”, the binding signal is 18700 fluorescence intensity (a.u.).

Take “CATCCTCCTTCCGGAACCTTCTAGAAGGTTCTCCTCGTACCGGAGTCACCTAGTGCAG”: the binding signal is 8530 fluorescence intensity (a.u.). For “GACGGGCGGCGGTGGGGCTGACGCGGGCGACGGAGGGGCTCGGAGTCACCTAGTGCAG”, the binding signal was 11500 fluorescence intensity (a.u.).

For “GGGAGCGGGTGGGAGTGGCCGGCGCGGAGGACGACGGCGGCGGAGTCACCTAGTGCAG”, the binding signal was 8280 fluorescence intensity (a.u.). On to “TCCTCTGTTTTACACTTGCATTCCTATCAGAATCCTATATCGGAGTCACCTAGTGCAG”, for which the binding signal is 9540 fluorescence intensity (a.u.). In the case of “GCGGCCGGCCGAGGGGTGGGAGCCGTCCGATCGCGGCGCGCGGAGTCACCTAGTGCAG” it was 8550 fluorescence intensity (a.u.). Regarding “ACTCCGGCGGGTTAGGGTTTGGGGTTGGGGTGAGGGTAGGCGGAGTCACCTAGTGCAG”, the binding signal was 10900 fluorescence intensity (a.u.). Regarding “TCCCACGATTTCCTTTCCTGCTTTTCTCATCCCTTTTGTTCGGAGTCACCTAGTGCAG”, the binding signal is 16500 fluorescence intensity (a.u.). For “TGGCTTATCTCGTTTTGTATATCATCTTCTTAATCTTTTTCGGAGTCACCTAGTGCAG”, the binding signal was 10500 fluorescence intensity (a.u.). For the sequence “ACAACACGCCGCCTCGCCTGCCCATCCCGTCCAACCCACGCGGAGTCACCTAGTGCAG”, the binding signal was 9200 fluorescence intensity (a.u.). As to “TCTGTCCCTCAATCCCGCGACGCCGCCGCCGTTCTGCTCCCGGAGTCACCTAGTGCAG”, the binding signal was 10000 fluorescence intensity (a.u.). Turning to “GTATGCATTATTATGCTGATTAATTTGGCCTGGTTATTTGCGGAGTCACCTAGTGCAG”, the binding signal was 8160 fluorescence intensity (a.u.). Turning to “GACTTTTTAGCATATGTTTGACCGTTCGTCTTATTCAAAACGGAGTCACCTAGTGCAG”, the binding signal was 10600 fluorescence intensity (a.u.). In the case of “TTGACCAACGTTTAACCATTCGTTTCATTTAATTTTTTTTCGGAGTCACCTAGTGCAG” it was 10800 fluorescence intensity (a.u.); in that of “CGACGGGCGGGTGTGGGGATTCGCGGCCTTGAGGGTTCGTCGGAGTCACCTAGTGCAG”, 9660 fluorescence intensity (a.u.). Consider “CTGCACCTAAAGCCTTTCAGAAAACTTTTCACCCTGTCAACGGAGTCACCTAGTGCAG”, for which the binding signal is 8740 fluorescence intensity (a.u.).

With “CAGCTCGAGCTGTTTGCTTGTGGGGTTCTTGTTTTTCTTTCGGAGTCACCTAGTGCAG”, the binding signal was 8020 fluorescence intensity (a.u.). “CTCCGCCGTCGCGTCCCCGCCGCCGCCGCCCGCCTTCCCCCGGAGTCACCTAGTGCAG”: the binding signal was 9960 fluorescence intensity (a.u.).

With “GTGTGTGTTTTTGCAAAAGTTTTCTATAGAAAAGTTACATCGGAGTCACCTAGTGCAG”, the binding signal was 8210 fluorescence intensity (a.u.). The value for “ATTGTTATGTTCCTTTGTTTTCTTATAAATATAATTTAATCGGAGTCACCTAGTGCAG” was 9560 fluorescence intensity (a.u.); that for “CATACTGTTCCACTCGCCCTCGTTTTCTCCGCCACCGAGCCGGAGTCACCTAGTGCAG” was 8450 fluorescence intensity (a.u.); that for “GGCCTCATTCTGGGATCGTTTTATGGTGGGGTTATCGTTACGGAGTCACCTAGTGCAG” was 20600 fluorescence intensity (a.u.). For “CGGTCAAACATGTGCTAAAAAGTCAACGGTGTCAAATATTCGGAGTCACCTAGTGCAG”, the binding signal was 11400 fluorescence intensity (a.u.). Regarding “GACGGCGACCGAAGGGGACAAGGAGGCGGGGCGGGGCGGCCGGAGTCACCTAGTGCAG”, the binding signal was 14000 fluorescence intensity (a.u.). The value for “GTTCTTCGTTAATACGGTGCTTTCATTATTTTGTTTTCCCCGGAGTCACCTAGTGCAG” was 16600 fluorescence intensity (a.u.); that for “CGAAATGGGAGGCGGGGTTTAGGGTTTCCGGCGGGGAGGGCGGAGTCACCTAGTGCAG” was 25200 fluorescence intensity (a.u.). Regarding “AGATTCGTGTAGACCCATTGTCTGGCAGCGGCGATCGTCCCGGAGTCACCTAGTGCAG”, the binding signal is 8040 fluorescence intensity (a.u.). Take “TTAAAAAAAAGTCAACGATGATAAATATTTAGAGAGTGAGCGGAGTCACCTAGTGCAG”: the binding signal is 13100 fluorescence intensity (a.u.). In the case of “CTCTAACAGTCTGCTATTATATCTGCTCTCATGCGTCATCCGGAGTCACCTAGTGCAG” it was 11100 fluorescence intensity (a.u.). With “CGCTCCACATAGGCTAGGCCCATGTCCCTTAGAGGATCCTCGGAGTCACCTAGTGCAG”, the binding signal was 8380 fluorescence intensity (a.u.). For “ATTATACGTTAATGGCTTTCTCGTTTTGTATACGCTGATTCGGAGTCACCTAGTGCAG”, the binding signal was 9600 fluorescence intensity (a.u.). “TTCTTTCCTTACGATTTTTGCTCCTGCTCTAGTTCTTGTTCGGAGTCACCTAGTGCAG”: the binding signal was 8140 fluorescence intensity (a.u.). As to “TTGGTGGTTGGTGGGGAGCGTGGAGATGGCGGGGCTGTCCCGGAGTCACCTAGTGCAG”, the binding signal was 22200 fluorescence intensity (a.u.).
